High-throughput results from PubChem BioAssay.
FBW7 act = activators of human E3 ligase FBW7. Q969H0. AlphaScreen FBW7–phospho-cyclin E peptide binding, activator screen. normalized activity (activation), % at 26.1 µM. hit rate 0.13% among 650,000; in the data active = normalized activity above about 1.9%;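 also: purified mutant Fbw7 with reduced substrate affinity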
MITF primary = inhibitors of human MITF; O75030; AlphaScreen MITF homodimerization, bead proximity signal; inhibition, % at 2.6 µM; hit rate 0.91% among 650,000; in the data active = inhibition above about 50%
Target sequence (O75030 whole entry, looked up): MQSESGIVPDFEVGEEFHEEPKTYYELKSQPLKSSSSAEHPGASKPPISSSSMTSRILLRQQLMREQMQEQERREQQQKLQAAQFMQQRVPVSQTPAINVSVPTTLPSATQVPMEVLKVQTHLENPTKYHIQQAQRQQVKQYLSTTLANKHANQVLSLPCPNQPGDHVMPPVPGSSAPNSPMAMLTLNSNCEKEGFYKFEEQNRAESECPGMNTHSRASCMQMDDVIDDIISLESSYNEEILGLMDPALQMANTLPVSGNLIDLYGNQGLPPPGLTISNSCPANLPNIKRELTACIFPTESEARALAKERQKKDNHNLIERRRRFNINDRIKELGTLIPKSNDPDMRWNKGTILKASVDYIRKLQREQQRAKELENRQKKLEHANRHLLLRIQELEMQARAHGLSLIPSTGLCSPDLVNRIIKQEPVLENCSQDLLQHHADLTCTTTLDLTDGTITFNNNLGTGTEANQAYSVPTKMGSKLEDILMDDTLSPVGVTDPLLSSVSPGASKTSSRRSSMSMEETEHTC
GPR151 ag = activates the human receptor GPR151. Q8TDV0. AID 1508602. hit rate 1% among 650,000. activation, % at 11.2 µM. PathHunter beta-arrestin GPR151 cells, luminescence; in the data active = activation above about 4.9%
TEAD-YAP block = TEAD-YAP interaction inhibition. hit rate 1.4% among 640,000. inhibition, % at 9.12 µM. HEK-TIYL cells, TEAD-Gal4/YAP UAS-luciferase luminescence; in the data active = inhibition above about 32%
Of the large screens only hits and unclear results are named; the others gave an inactive call. Rows were chosen to be rich in hits. Some 3.4% of all compounds tested hit in one or more screens of this group.

COc1ccc(OC)c(CCNC(=O)c2cc3c(C)nc4ccccc4c3o2)c1	TEAD-YAP block 46
O=C(CN(c1ccccc1)S(=O)(=O)c1ccc(F)cc1)NC1CCCC1	none
COc1ccc(OC)c(C2C(C#N)=C(N)N(N(C)C)C3=C2C(=O)CC(c2ccccc2)C3)c1 (stereo not drawn)	TEAD-YAP block 57
CCOc1ccc(CN2CCN(Cc3ccc(SC)cc3)CC2)cc1	none
CCOC(=O)c1ccc(NC(=O)CC23CC4CC(CC(C4)C2)C3)cc1	TEAD-YAP block 69
COc1cccc(CNc2ncc(-c3cccc(OC)c3)n2C)c1	TEAD-YAP block 54
Nc1oncc1-c1ccc(NC(=O)C2COc3ccccc3C2)cc1 (stereo not drawn)	none
CCN(CC)S(=O)(=O)c1ccc(Cl)c(C(=O)Oc2cccc(NC(=O)c3ccc(OC)cc3)c2)c1	TEAD-YAP block 67
O=C1NC2(CCN(CC3=Cc4ccccc4OC3)CC2)Oc2ccccc21	none
CC(C)COC(=O)c1ccc(NC(=O)c2ccncc2)cc1	TEAD-YAP block 32.6
CC1(C)CC(C(=O)Nc2ccc(Br)cc2)CCO1 (stereo not drawn)	none
C=CCOC(=O)C1=C(C)OC(N)=C(C#N)C1c1cc2cc(OCC)ccc2[nH]c1=O (stereo not drawn)	none
CCNc1nc2c(c(=O)n(C)c(=O)n2C)n1CCc1ccccc1	TEAD-YAP block 33.3
Cc1ccc(C(=O)NN=C2CCN(C)CC2)cc1	none
Cc1cc(Nc2ccc3c(c2)OCO3)nc(Nc2nccc3ccccc23)n1	TEAD-YAP block 35
COc1ccc(Cl)cc1NC(=O)CSc1nc2ccccc2o1	none
CCN1CCN(C(c2cccnc2)c2ccc3cccnc3c2O)CC1 (stereo not drawn)	MITF primary 68
CC1CCN(Cc2nnnn2CCc2ccccc2)CC1	none
CCOC(=O)Cc1nnc2c(Nc3ccccc3OC)nc3nonc3n12	none
COc1cc(CN2CCN(Cc3ccccc3F)CC2)cc(OC)c1O	none
Nc1c(C(=O)Nc2ccc(Oc3ccccc3)cc2)sc2nc3c(cc12)C(=O)CCC3	TEAD-YAP block 37
COc1ccc(-c2nc(Nc3ccc(NC(C)=O)cc3)c3ncn(-c4ccccc4)c3n2)cc1	TEAD-YAP block 41
C=CCNCCOCCOc1ccccc1C(C)CC (stereo not drawn)	none
CC(C)CNC(=O)C(=O)NCc1cccnc1	none
COc1cc(N2C(=O)c3ccccc3C2=O)c(OC)cc1Cl	none
Cc1ccc2c(Cl)c(C(=O)Nc3ncccn3)sc2c1	TEAD-YAP block 51
CC(C)Cc1ccc(S(=O)(=O)N2CCc3ccccc3C2)cc1	none
O=C(COc1ccc(CO)cc1Cl)Nc1ccccc1	TEAD-YAP block 49
Cc1nc(NCc2ccc(Cl)cc2)c2c(C)c(C)sc2n1	TEAD-YAP block 39
COc1cncc(-c2cnn3ccc(Nc4ccc(N5CCOCC5)cc4)nc23)c1	TEAD-YAP block 39.0
COCCOC(=O)C1=C(C)Nc2ccc(C)cc2S1	none
COc1ccc(CNC(=O)N2CCC(c3nnc(C4CC4)s3)CC2)cc1	FBW7 act 3.1
COc1cccc(CN2CCN(S(C)(=O)=O)CC2)c1	none
O=C(O)c1cc(NS(=O)(=O)c2ccc(Cl)c(C(=O)O)c2)ccc1O	MITF primary 81
Cc1ccc(-n2c(SCC(=O)NCc3ccccc3)nc3n[nH]c(C)c3c2=N)cc1Cl	none
O=C1COc2ccc(C(=O)COC(=O)c3cc(O)c(O)c(O)c3)cc2N1	MITF primary 82.5
CC(C)c1ccc2oc(-c3ccc(Cl)c(N)c3)nc2c1	TEAD-YAP block 83
Cc1csc(NC(=O)CCN2C(=O)/C(=C/C=C/c3ccccc3)SC2=S)n1	MITF primary 60.7
CCOC(=O)C1(Cc2cccc(OC)c2)CCN(Cc2c(C)nc3sccn23)CC1	none
COc1ccc(CCNC(=O)COc2ccc3ccccc3c2)cc1OC	none
COc1cnc(Nc2ccc(N3CCOCC3)cc2)nc1Nc1ccccc1C(N)=O	TEAD-YAP block 55.3
O=C(O)c1ccccc1NCc1ccc2c(c1)OCO2	none
O=C(CCc1nnc(Cc2c[nH]c3ccccc23)o1)NCCn1ccc2ccccc21	FBW7 act 2.3
O=C(Nc1nc(-c2c[nH]c3ccccc23)cs1)c1n[nH]c(=O)c2ccccc12	TEAD-YAP block 36
O=C(CSc1cccc2cccnc12)Nc1cccc2ccccc12	none
COc1cccc(C2=CC(c3cc(OC)ccc3OC)n3nnnc3N2)c1 (stereo not drawn)	TEAD-YAP block 50
COC(=O)c1cc(-c2ccc3c(c2)OCO3)no1	none
COc1cc(CN2CCN(c3ccc(F)cc3)CC2)cc(OC)c1OC	none
Nc1c(C(=O)N2CCOCC2)sc2nc3c(cc12)CCCC3	none
CN1CCc2c(OCC(=O)Nc3ccc(Br)cc3)cccc2C1=O	none
Cc1cnc(Nc2ccc(N3CCOCC3)cc2)nc1Nc1ccc2c(c1)OCO2	TEAD-YAP block 80
CCOC(=O)N1CCN(c2c(NCc3cccnc3)c(=O)c2=O)CC1	none
Cc1ccc(NC(=O)c2ccc([N+](=O)[O-])cc2Cl)c(C)c1	none
Cc1ccc(NC(=O)c2ccccc2NC(=O)c2ccc(C(=O)c3ccccc3)cc2)c(C(=O)c2ccccc2)c1	none
COc1cc(Nc2nccn3c(-c4ccsc4)cnc23)cc(OC)c1OC	TEAD-YAP block 55
CCCNc1nc(Nc2ccc(-n3ccnc3)cc2)nc2c1ncn2-c1ccccc1	TEAD-YAP block 49
N#CC1=C(N)Oc2n[nH]c(-c3ccccc3)c2C1c1ccc(Br)cc1 (stereo not drawn)	none
CC(C)n1cnc2c(NCc3nc4ccccc4[nH]3)nc(N3CCN(c4ccccn4)CC3)nc21	TEAD-YAP block 72
CN1C(=C(C#N)C(=O)CN2c3cccc4cccc(c34)S2(=O)=O)N(C)c2ccccc21	none
COc1cncc(-c2cnc3ccc(NCc4ccc5c(c4)OCO5)nn23)c1	none
NC(C(=O)O)C(O)c1ccccc1 (stereo not drawn)	none
COCCOC(=O)c1[nH]c2c(c1C)C(=O)CC(c1ccc(OC)c(OC)c1)C2 (stereo not drawn)	none
COc1ccc(C2Oc3c(OC)cccc3C3CC(c4cccc(OC)c4)=NN32)cc1 (stereo not drawn)	TEAD-YAP block 43.8
CC(C)Oc1ccc(C(=O)Nc2nc3ccccc3s2)cc1	TEAD-YAP block 73.5
Cc1ccc2oc(Cc3ccccc3)nc2c1	TEAD-YAP block 47
CCNc1oc(-c2ccccc2)nc1S(=O)(=O)c1ccccc1	none
O=C(/C=C/c1cccs1)Nc1ccc2c(c1)C(=O)NC2=O	none
O=C(Nc1cc(-c2cccs2)nn1CCO)C1CCC1	none
Cn1c2c(c(=O)n(C)c1=O)C(C(F)(F)F)(C(F)(F)F)N=C(c1ccc(Cl)cc1)N2	TEAD-YAP block 94
CC(=O)c1ccc(OCC(=O)NCC2Cc3c(F)ccc(-c4ccncc4)c3O2)cc1 (stereo not drawn)	TEAD-YAP block 33
CN(C)N1C(=O)CC(Nc2ccc(F)cc2)C1=O (stereo not drawn)	none
